Bioassay records from PubChem BioAssay.
FAS-TE inh = FAS thioesterase (human) inhibition | P49327 | inhibition, % at 15 µM | recombinant FAS-TE, OMFH fluorogenic substrate, fluorescence endpoint | actives 0.67% (n = 360,000);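 active means compounds whose normalised, plate-corrected inhibition of enzyme fluorescence in the single-dose primary screen is 50% or more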
MPTP block = blocks calcium-induced mitochondrial swelling; inhibition, % at 10 µM; AID 602449; actives 1.4% (n = 360,000); isolated mouse mitochondria, Ca2+ swelling absorbance, 30 min;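 active means inhibition of 50% or more, scaled per plate between neutral and stimulator controls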
rCAG binder-1 = binds r(CAG) RNA repeats; r(CAG) RNA repeat, TO-PRO-1 dye displacement fluorescence; actives 1.3% (n = 370,000); inhibition, % at 3 µM;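 active means inhibition above the plate cutoff, the mean of all test compounds on that plate plus 3 SD, cut at about 35% in these data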;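 further: higher means more dye released from RNA so lower well fluorescence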
Myeloid diff 2 = promotes myeloid progenitor differentiation; calls only at 10 µM; actives 1% (n = 360,000); ER-HoxA9 myeloid progenitors, lysozyme-GFP differentiation, flow cytometry;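 active means normalized GFP-positive differentiation at or above the plate's own cutoff, the solvent-only control mean plus 3 SD; inconclusive means no clear call, values can overlap the other calls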;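 further: cells exposed to compound for four days before flow analysis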
GRIN3A LBD mod = modulates the human NR3A ligand-binding domain; NR3A LBD differential scanning fluorimetry, Tm shift; 0% = protein alone, 100% = glycine-bound protein; Tm shift relative to glycine control, % at 25 µM; actives 2.5% (n = 340,000);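 active means melting temperature shift of at least 10% of the positive control shift, at one fixed dose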
rCAG bind conf = r(CAG) RNA repeat binding, confirmation; AID 652065; actives 70% (n = 4,300); inhibition, % at 3 µM; TO-PRO-1 dye displacement fluorescence; shares compounds with rCAG binder-1;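 active means inhibition above a per-plate cutoff, the mean inhibition of sample wells plus 3 SD, cut at about 35% in these data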;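 further: loss of TO-PRO-1 fluorescence as compound displaces dye from 1x1 AA loop RNA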
dCAG dye counter = DNA CAG dye complex inhibition counter-screen. shares compounds with rCAG binder-1. d(CAG) DNA oligo TO-PRO-1 dye displacement, fluorescence. inhibition, % at 3 µM. actives 94% (n = 4,300). AID 652068;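 active means inhibition above its plate's cutoff, the mean test-well inhibition plus 3 SD, cut at about 4.8% in these data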;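 further: hits displace the dye from DNA and so lower well fluorescence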
DNA CAG DR = DNA CAG dye complex inhibition, dose response counter-screen | shares compounds with rCAG binder-1 | DNA CAG/GTC duplex TO-PRO-1 dye displacement fluorescence | IC50, µM | actives 20% (n = 250); in the data active means IC50 below about 10 µM
dCAG DNA bind = counter-screen for rCAG binders: DNA CAG TO-PRO-1 complex inhibitors, late stage; shares compounds with rCAG binder-1; IC50, µM; d(CAG) DNA duplex TO-PRO-1 dye displacement, fluorescence; actives 80% (n = 30)
rCAG binder-2 = binds r(CAG) RNA repeats in late stage dose response; shares compounds with rCAG binder-1; r(CAG) RNA TO-PRO-1 dye displacement, fluorescence; IC50, µM; actives 100% (n = 30)
Large screens that a line does not name were inactive (follow-up assays come after a bar, where shown). Sampled rows, rich in hits. Any-hit rate of the full collection: about 5.7%. Unless noted, how the calls were made is not given here.

CCCCNC(=O)NS(=O)(=O)c1ccc(NC(=O)CSc2nnc(-c3cccs3)n2-c2ccc(OC)cc2)cc1	rCAG binder-1 53.9 (no result: FAS-TE inh, MPTP block, Myeloid diff 2, GRIN3A LBD mod) | rCAG bind conf 62.1 | dCAG dye counter 22.7
CCCCCCc1c(C)c2ccc(OCC(=O)N[C@@H](Cc3ccccc3)C(=O)O)cc2oc1=O	rCAG binder-1 46 | rCAG bind conf 76 | dCAG dye counter 31 | DNA CAG DR inactive
COc1cc2c3nnc(-c4ccc(F)cc4)c-3cn(Cc3ccc(F)cc3)c2cc1OC	none
COc1cc(C=Nn2c(-c3ccc(F)cc3)n[nH]c2=S)ccc1OCc1ccccc1	rCAG binder-1 49.9 (no result: FAS-TE inh, MPTP block, Myeloid diff 2, GRIN3A LBD mod) | rCAG bind conf 52.5 | dCAG dye counter 16.9
COc1ccc([C@@H]2CC=C(C(=O)O)[C@H](c3ccc(Cl)cc3)N2S(=O)(=O)c2ccc(C)cc2)cc1OC	rCAG binder-1 57.5 | rCAG bind conf inactive | dCAG dye counter 9.3
S=c1[nH]nc(-c2ccco2)n1/N=C/C(Cl)=C/c1ccccc1	rCAG binder-1 58 | rCAG bind conf 52 | dCAG dye counter 18
O=C(NNc1ccccc1C(F)(F)F)c1sccc1Br	none
COc1ccc(OC)c(NC(=O)NNC(=O)COc2ccc(F)cc2F)c1	none
COc1ccc(/C=C2\SC(=S)N(CCCC(=O)Nc3ccc(C(=O)O)cc3)C2=O)cc1OC	rCAG binder-1 64 | rCAG bind conf 53 | dCAG dye counter 18
Cc1cc(NS(=O)(=O)c2ccc(NC(=O)CCCOc3cccc(C)c3C)cc2)no1	rCAG binder-1 63.1 | rCAG bind conf 62.2 | dCAG dye counter 16.9
Cc1c(C)c2ccc(OCC(=O)N[C@@H](Cc3ccccc3)C(=O)O)cc2oc1=O	none
CCCCOc1ccc(-c2c(C(=O)Nc3ccccc3)c(C)[nH]c(=S)c2C#N)cc1	rCAG binder-1 60 | rCAG bind conf 36 | dCAG dye counter 16
CCN1CCN(C(=O)c2nn(C)c3c2CS(=O)(=O)c2ccccc2-3)CC1	none
NC(=O)c1sc(-c2ccsc2)cc1NS(=O)(=O)c1ccc(C(F)(F)F)cc1	rCAG binder-1 55.6 | rCAG bind conf 77.1 | dCAG dye counter 29.6 | DNA CAG DR 7.04 | dCAG DNA bind 4.43 | rCAG binder-2 1.49
COc1cc2c(C(=O)O)c(C)n(-c3ccccc3)c2c2ccccc12	rCAG binder-1 36.5 | rCAG bind conf inactive | dCAG dye counter 6.1
Cc1ccc(-c2nc(Nc3cccc(O)c3)c3ccccc3n2)cc1	rCAG binder-1 37.1, GRIN3A LBD mod 42.4 | rCAG bind conf inactive | dCAG dye counter 10.2
Cc1ccc(CNC(=O)C(C)OC(=O)c2ccco2)cc1 (configuration not stated)	rCAG binder-1 56.5 | rCAG bind conf inactive | dCAG dye counter inactive
CCCCc1c(-c2ccccc2OC)ncn1Cc1ccccc1C	none (no result: FAS-TE inh, MPTP block, Myeloid diff 2, GRIN3A LBD mod)
CCOc1ccc(OCC(=O)Nc2ccc(OC)cc2)cc1	none
Cc1nn(CCC(=O)NNC(=O)NCc2ccccc2)c(C)c1[N+](=O)[O-]	none (no result: FAS-TE inh, MPTP block, Myeloid diff 2, GRIN3A LBD mod)
CC(=O)c1ccc(NC(=O)Nc2ccncc2)cc1	none
C=CCN1C[C@H](COC(=O)c2cccc(C)c2)Oc2cccc(F)c2S1(=O)=O	none (no result: FAS-TE inh, MPTP block, Myeloid diff 2, GRIN3A LBD mod)
CCCC[C@H]1C2CC(OC(=O)NCc3ccc(Cl)cc3)C(C2)[C@H]2CCCCN21 (some centres not stated)	none (no result: FAS-TE inh, MPTP block, Myeloid diff 2, GRIN3A LBD mod)
COc1ccc2c(c1)[C@@]1(OCCC=C[C@H]1C)C(=O)N2Cc1ccccc1C(F)(F)F	none (no result: FAS-TE inh, MPTP block, Myeloid diff 2, GRIN3A LBD mod)
CCc1nnc(NS(=O)(=O)c2ccc(NC(=O)c3ccc(C#N)cc3)cc2)s1	rCAG binder-1 36 | rCAG bind conf inactive | dCAG dye counter inactive
CCOC(=O)C1=C(C(=O)OCC)C2N(Cc3ccc(Br)cc3)c3ccccc3[C@@]23C[C@@H](C(=O)OC)N(S(=O)(=O)c2ccc(F)cc2)C3=N1 (some centres not stated)	none (no result: FAS-TE inh, MPTP block, Myeloid diff 2, GRIN3A LBD mod)
Cc1cc(NS(=O)(=O)c2ccc(NC(=O)CSc3nnc(-c4ccc(Cl)cc4)n3Cc3ccco3)cc2)nc(C)n1	rCAG binder-1 38.5 (no result: FAS-TE inh, MPTP block, Myeloid diff 2, GRIN3A LBD mod) | rCAG bind conf 41.0 | dCAG dye counter 14.1
O=C(NCCc1c[nH]c2ccccc12)c1cc2sccc2n1Cc1ccccc1	none
O=C(C=Cc1ccc(O)c(O)c1)NCC(=O)NC(Cc1ccccc1)C(=O)O (configuration not stated)	none (no result: FAS-TE inh, MPTP block, Myeloid diff 2, GRIN3A LBD mod)
CC(C)(C)c1ccc(S(=O)(=O)NC(=O)C2(C)CCN2C(=O)Cc2ccccc2Cl)cc1 (configuration not stated)	rCAG binder-1 47 (no result: GRIN3A LBD mod) | rCAG bind conf 56 | dCAG dye counter 21
Cc1cc2nc(-c3ccc(SCc4ccc(C(=O)O)cc4)nc3)[nH]c2cc1C	none
Cc1ccc(NS(=O)(=O)c2cc(C(=O)Nc3cccc(N(C)S(C)(=O)=O)c3)ccc2C)c(C)c1	none
Cc1csc(NC(=O)CSCC(=O)O)c1-c1nc2ccccc2s1	rCAG binder-1 44 | rCAG bind conf 57 | dCAG dye counter 19
NC(=O)c1ccc(N=Nc2c(-c3ccccc3)[nH]n(-c3ccccc3)c2=O)cc1	none (no result: FAS-TE inh, MPTP block, Myeloid diff 2, GRIN3A LBD mod)
COC(=O)[C@]12CCCCC=C1N(Cc1ccc(OC)cc1)C(=O)[C@@H]2CC(=O)NCCCCc1ccccc1	none (no result: FAS-TE inh, MPTP block, Myeloid diff 2, GRIN3A LBD mod)
O=C(NCc1ccccn1)C1Nc2ccc(OC(F)(F)F)cc2C2C=CCC12 (configuration not stated)	rCAG binder-1 37 | rCAG bind conf inactive | dCAG dye counter inactive
COc1cccc([C@@H]2CC=C(C(=O)O)[C@H](c3ccc(Cl)cc3)N2S(=O)(=O)c2ccc(C)cc2)c1	rCAG binder-1 63.5 | rCAG bind conf 62.3 | dCAG dye counter 22.8
Cc1ccccc1OCC(=O)N/N=C/c1ccc([N+](=O)[O-])o1	none
CC(c1ccccc1)n1c(-c2ccccc2F)n[nH]c1=S (configuration not stated)	none
O=C(O)CCN1C(=O)/C(=C/c2ccc(-c3nc4ccccc4s3)o2)SC1=S	rCAG binder-1 55.0, Myeloid diff 2 active | rCAG bind conf 85.4 | dCAG dye counter 53.0
COC(=O)c1c(C)[nH]c(C)c1-c1ccc(C)cc1	rCAG binder-1 43 | rCAG bind conf inactive | dCAG dye counter inactive
COc1ccccc1-c1ccc2c(c1)C(C)(Cc1cc(Cl)ccc1C(F)(F)F)C(=O)N2 (configuration not stated)	none (no result: GRIN3A LBD mod)
Cc1nn(-c2cccc(Cl)c2)c2nc(-c3ccco3)cc(C(=O)O)c12	rCAG binder-1 71.7 | rCAG bind conf 77.4 | dCAG dye counter 39.7
Cc1c(Cc2ccccc2)c(=O)oc2c(C)c(OCC(=O)N[C@@H](Cc3ccccc3)C(=O)O)ccc12	rCAG binder-1 47 | rCAG bind conf 70 | dCAG dye counter 29 | DNA CAG DR inactive
